In PubChem BioAssay (NCI) one finds growth inhibition data, which are given here for 9 molecules.

A short description of test [1]: NCI Yeast Anticancer Drug Screen. Data for the rad50 strain (AID 155).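 Note: 0% = growth of vehicle-only cultures of the same strain.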 The following applies: S. cerevisiae rad50 strain growth inhibition, hits give high values. Put shortly: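 Cells are treated with compound, grown, and their growth is then scored against vehicle-only cultures of the same repair-deficient yeast strain.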
Test [2] can be described thus: NCI Yeast Anticancer Drug Screen. Data for the mec2-1 strain (AID 157). Conditions: S. cerevisiae mec2-1 strain, hits give high values. Put shortly:
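Each compound was tested on mec2-1 yeast, a strain altered in DNA damage repair or cell cycle control. Growth inhibition is reported relative to vehicle.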

Test [3] in a line: NCI Yeast Anticancer Drug Screen. Data for the sgs1 mgt1 strain (AID 161).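 Note: 0% = growth of cultures given vehicle only.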 The following applies: S. cerevisiae sgs1 mgt1 strain, hits give high values. Put shortly:
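Inhibition of yeast growth, normalised to vehicle-treated controls, is reported for a strain bearing genetic alterations in DNA damage repair.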

The nature of test [4]: NCI Yeast Anticancer Drug Screen. Data for the cln2 rad14 strain (AID 165).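 Note: 0% = growth equal to vehicle treated cultures.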 The following applies: S. cerevisiae cln2 rad14 strain, hits give high values. The gist of the method:
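Test compounds were added to cln2 rad14 yeast cultures; inhibition of growth was then determined by comparison with vehicle treatment.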

Test [5] in a line: NCI Yeast Anticancer Drug Screen. Data for the bub3 strain (AID 167). Conditions: S. cerevisiae bub3 mutant strain, hits give high values. Put shortly: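 Part of a panel of yeast mutants defective in DNA damage repair or cell cycle regulation. Each strain is grown with compound, and inhibition is calculated relative to solvent-treated cultures.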
A short description of test [6]: NCI Yeast Anticancer Drug Screen. Data for the mlh1 rad18 strain (AID 175). Conditions: S. cerevisiae mlh1 rad18 strain growth inhibition, hits give high values. Put shortly:
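Inhibition values reflect reduced growth of mutant yeast versus vehicle-treated controls following compound exposure; the mutations affect DNA damage repair.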

[7] abbreviates: at 5.0 µM (retest, dose inferred, filed as 0.5).
[8] abbreviates: at 50.0 µM (retest, dose inferred, filed as 5.0).

Molecules are shown by their SMILES. This is part of a sample that, as a whole, favours compounds with a hit. Of some 79,000 tested, about 15% had one in any assay. A number with no mark means an inactive call. Active and inactive are the calls of the source. Cut-off read from the data, not from the text of the source: active = growth inhibition above about 70%; inactive = the rest.

Regarding `CCCCCCCCCC1OCC(C)O1` (configuration not stated), the growth inhibition was 3% in test [1] (setting [7]); 30% in test [1] (setting [8]); 53% in test [1] (at 50.0 µM); 3% in test [2] (setting [7]); 30% in test [2] (setting [8]); 44.6% in test [2] (at 50.0 µM). Also, the growth inhibition is -2% in test [3] (setting [7]); 38% in test [3] (setting [8]); 73.2% (active) in test [3] (at 50.0 µM); 6% in test [4] (setting [7]); 17% in test [4] (setting [8]); 4% in test [4] (at 50.0 µM). Further, the growth inhibition was 7% in test [5] (setting [7]); 36% in test [5] (setting [8]); 7.7% in test [5] (at 50.0 µM); 4% in test [6] (setting [7]); 62% in test [6] (setting [8]); 61.2% in test [6] (at 50.0 µM).

With `O=C(O)c1c(Cl)c(Cl)c(Cl)c(Cl)c1-c1c2ccc(=O)cc-2oc2cc(O)ccc12`, the growth inhibition in test [1] (setting [7]) is 54%; in test [1] (setting [8]) it was 97% (active); in test [1] (at 50.0 µM), 86.7% (active); in test [2] (setting [7]), 45%; in test [2] (setting [8]) it was 99% (active); in test [2] (at 50.0 µM) it was 92% (active). For the same molecule, the growth inhibition in test [3] (setting [7]) is 61%; in test [3] (setting [8]), 99% (active); in test [3] (at 50.0 µM), 90.5% (active); in test [4] (setting [7]), 57%; in test [4] (setting [8]) it was 98% (active); in test [4] (at 50.0 µM) it was 91.2% (active). Moreover, the growth inhibition in test [5] (setting [7]) is 57%; in test [5] (setting [8]), 99% (active); in test [5] (at 50.0 µM) it was 90.1% (active); in test [6] (setting [7]), 67%; in test [6] (setting [8]) it was 98% (active); in test [6] (at 50.0 µM), 86.2% (active).

Turning to `S=C(Nc1ccc(Cl)c(Cl)c1)SC1CCCCC1`, the growth inhibition in test [1] (setting [7]) was 17%; in test [1] (setting [8]), 96% (active); in test [1] (at 50.0 µM), 47.2%; in test [2] (setting [7]) it was 11%; in test [2] (setting [8]), 97% (active); in test [2] (at 50.0 µM), 64.2%. The growth inhibition in test [3] (setting [7]) was 11%; in test [3] (setting [8]), 98% (active); in test [3] (at 50.0 µM), 87.1% (active); in test [4] (setting [7]), -1%; in test [4] (setting [8]), 95% (active); in test [4] (at 50.0 µM) it was 87.5% (active). The growth inhibition in test [5] (setting [7]) was 17%; in test [5] (setting [8]), 96% (active); in test [5] (at 50.0 µM), 83.3% (active); in test [6] (setting [7]) it was 20%; in test [6] (setting [8]) it was 96% (active); in test [6] (at 50.0 µM) it was 90% (active).

`COC(=O)c1cc(=O)n(-c2ccccc2C(F)(F)F)c(SC)n1`: the growth inhibition in test [1] (setting [7]) is 24%; in test [1] (setting [8]) it was 91% (active); in test [1] (at 50.0 µM), 99.2% (active); in test [2] (setting [7]) it was 14%; in test [2] (setting [8]) it was 92% (active); in test [2] (at 50.0 µM) it was 99.5% (active). Moreover, the growth inhibition is 43% in test [3] (setting [7]); 94% (active) in test [3] (setting [8]); 99.5% (active) in test [3] (at 50.0 µM); 14% in test [4] (setting [7]); 87% (active) in test [4] (setting [8]); 96.8% (active) in test [4] (at 50.0 µM). In addition, the growth inhibition in test [5] (setting [7]) is 7%; in test [5] (setting [8]), 89% (active); in test [5] (at 50.0 µM), 99.5% (active); in test [6] (setting [7]) it was 39%; in test [6] (setting [8]), 95% (active); in test [6] (at 50.0 µM), 99.5% (active).

`O=C(CNc1ccc([N+](=O)[O-])cc1)Nn1c(-c2ccccc2)nc2ccccc2c1=O`: the growth inhibition in test [1] (setting [7]) is 18%; in test [1] (setting [8]) it was 23%; in test [1] (at 50.0 µM) it was 82.1% (active); in test [2] (setting [7]), 3%; in test [2] (setting [8]) it was 26%; in test [2] (at 50.0 µM) it was 70.5% (active). Also, the growth inhibition in test [3] (setting [7]) is 6%; in test [3] (setting [8]), 25%; in test [3] (at 50.0 µM), 72.7% (active); in test [4] (setting [7]), 11%; in test [4] (setting [8]), 19%; in test [4] (at 50.0 µM) it was 38.8%. In addition, the growth inhibition in test [5] (setting [7]) was 4%; in test [5] (setting [8]), 54%; in test [5] (at 50.0 µM), 91.8% (active); in test [6] (setting [7]) it was 2%; in test [6] (setting [8]) it was 28%; in test [6] (at 50.0 µM), 85.4% (active).

As for `CCS/C(SC)=C(/c1ccccc1)[P+](c1ccccc1)(c1ccccc1)c1ccccc1`, the growth inhibition is 98% (active) in test [1] (setting [7]); 99% (active) in test [1] (setting [8]); 90.6% (active) in test [1] (at 50.0 µM); 99% (active) in test [2] (setting [7]); 100% (active) in test [2] (setting [8]); 94.3% (active) in test [2] (at 50.0 µM). Also, the growth inhibition was 99% (active) in test [3] (setting [7]); 99% (active) in test [3] (setting [8]); 91.6% (active) in test [3] (at 50.0 µM); 98% (active) in test [4] (setting [7]); 99% (active) in test [4] (setting [8]); 91.5% (active) in test [4] (at 50.0 µM). Besides, the growth inhibition in test [5] (setting [7]) was 99% (active); in test [5] (setting [8]), 100% (active); in test [5] (at 50.0 µM), 91% (active); in test [6] (setting [7]), 98% (active); in test [6] (setting [8]), 99% (active); in test [6] (at 50.0 µM), 91.8% (active).

Consider `CC(C)(C)NCc1cc(Nc2ccnc3cc(Cl)ccc23)cc(-c2ccc(Cl)cc2)c1O`, for which the growth inhibition in test [1] (setting [7]) was -6%; in test [1] (setting [8]) it was 19%; in test [1] (at 50.0 µM) it was 14.7%; in test [2] (setting [7]) it was -4%; in test [2] (setting [8]), 17%; in test [2] (at 50.0 µM), -16.1%. The growth inhibition in test [3] (setting [7]) is -5%; in test [3] (setting [8]), -15%; in test [3] (at 50.0 µM), -9.6%; in test [4] (setting [7]), -2%; in test [4] (setting [8]) it was 18%; in test [4] (at 50.0 µM), 68.5%. For the same molecule, the growth inhibition in test [5] (setting [7]) was 7%; in test [5] (setting [8]), -8%; in test [5] (at 50.0 µM), 2.1%; in test [6] (setting [7]), -1%; in test [6] (setting [8]), 22%; in test [6] (at 50.0 µM), 20.5%.

On to `O=c1c2ccccc2sc2cccc(NCCCN3CCN(CCCNc4cccc5sc6ccccc6c(=O)c45)CC3)c12`, for which the growth inhibition in test [1] (setting [7]) is -1%; in test [1] (setting [8]), 4%; in test [1] (at 50.0 µM), 28.4%; in test [2] (setting [7]) it was -2%; in test [2] (setting [8]), -3%; in test [2] (at 50.0 µM) it was -10.7%. In addition, the growth inhibition was 4% in test [3] (setting [7]); 13% in test [3] (setting [8]); 3.3% in test [3] (at 50.0 µM); -3% in test [4] (setting [7]); -6% in test [4] (setting [8]); 46% in test [4] (at 50.0 µM). For the same molecule, the growth inhibition in test [5] (setting [7]) is -2%; in test [5] (setting [8]), -5%; in test [5] (at 50.0 µM), -9.1%; in test [6] (setting [7]), -3%; in test [6] (setting [8]), -65%; in test [6] (at 50.0 µM) it was 0.6%.

`CCOC1=Cc2c(oc3c(C(C)(C)C)cc(OCC)cc23)OC(C(C)(C)C)=C1`: the growth inhibition in test [1] (setting [7]) was 22%; in test [1] (setting [8]) it was 95% (active); in test [1] (at 50.0 µM), 71.2% (active); in test [2] (setting [7]) it was 22%; in test [2] (setting [8]), 98% (active); in test [2] (at 50.0 µM), 85.3% (active). For the same molecule, the growth inhibition in test [3] (setting [7]) is 28%; in test [3] (setting [8]), 97% (active); in test [3] (at 50.0 µM) it was 73.4% (active); in test [4] (setting [7]), 13%; in test [4] (setting [8]) it was 96% (active); in test [4] (at 50.0 µM), 75.7% (active). Also, the growth inhibition was 32% in test [5] (setting [7]); 98% (active) in test [5] (setting [8]); 78.7% (active) in test [5] (at 50.0 µM); 44% in test [6] (setting [7]); 94% (active) in test [6] (setting [8]); 19.6% in test [6] (at 50.0 µM).
